The source of these data is PubChem BioAssay (EPA / NIEHS).

As a reminder, the AC50 is the midpoint of the concentration-response curve, whichever way the signal moves.

Each structure is given as a SMILES string. Records with an inconclusive call do not appear. Calls of active or inactive are those of the source. The calls were made as follows, unless noted: active = hit-call score of the fitted dose curve at least 0.9, where 1 is the maximum; inactive = score below 0.9.

Assay [1] in a line: ATG_PBREM_CIS: Attagene CIS-FACTORIAL HepG2 Assay for human Phenobarbital-responsive Enhancer Module (PBREM) (AID 2282955). The conditions noted are these: HepG2 PBREM cis-reporter, Attagene multiplexed transcription; actives raise or lower the signal. A digest of the protocol: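 HepG2 cells transiently transfected with multiple cis-regulated reporter units measure endogenous transcription factor activity; 24 h compound exposure. Reporter mRNA quantified by RT-PCR, fluorescent labelling, HpaI digestion and capillary electrophoresis; bidirectional fit versus DMSO.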

The target of assay [2] is Paired box protein Pax-6 (Homo sapiens) (UniProt P26367). Nature of the assay: ATG_Pax6_CIS: Attagene CIS-FACTORIAL HepG2 Assay for human Paired Box 6 (PAX6) (AID 2282956). As to conditions: HepG2 CIS-FACTORIAL PAX6 reporter transcription, RNA readout; actives raise or lower the signal. A digest of the protocol:
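Multiplexed cis-reporter HepG2 system; 24 h treatment; reporter mRNA read by RT-PCR/CE fluorescence; bidirectional fit vs DMSO.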

A short description of assay [3]: ATG_PXRE_CIS: Attagene CIS-FACTORIAL HepG2 Assay for human Pregnane X Receptor Element (PXRE) (AID 2282957). The conditions noted are these: HepG2 Attagene CIS-FACTORIAL PXRE reporter, mRNA; actives raise or lower the signal. A digest of the protocol:
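HepG2 cells transiently transfected with cis-element-driven multiplexed reporter units; after 24 h chemical exposure, reporter mRNA measured by RT-PCR, 6-FAM labelling, HpaI digestion and capillary electrophoresis. Bidirectional fitting relative to DMSO.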

Assay [4] is described as follows: ATG_PPRE_CIS: Attagene CIS-FACTORIAL HepG2 Assay for human Peroxisome Proliferator-activated Response Element (PPRE) (AID 2282958). As to conditions: HepG2 PPRE cis-element reporter, Attagene transcription factor profiling; actives raise or lower the signal. In short, it runs like this: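 HepG2 cells are transiently transfected with multiplexed cis-promoter reporter units to report endogenous PPAR activity. After 24 h dosing, reporter mRNA is read by RT-PCR and capillary electrophoresis. Fitting is bidirectional against DMSO.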

The nature of assay [5]: ATG_Sox_CIS: Attagene CIS-FACTORIAL HepG2 Assay for human SRY-box transcription factor (SOX) (AID 2282960). As to conditions: HepG2 Attagene cis-factorial SOX reporter, mRNA; actives raise or lower the signal. In short, it runs like this: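 HepG2 cells transiently transfected with multiple cis-regulated reporter units, then dosed for 24 h. Reporter mRNA quantified by RT-PCR, fluorescent labelling, HpaI digestion and capillary electrophoresis; bidirectional fit versus DMSO.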

The target in assay [6] is Transcription factor Sp1 (Homo sapiens) (UniProt P08047). Nature of the assay: ATG_Sp1_CIS: Attagene CIS-FACTORIAL HepG2 Assay for human Specificity Protein 1 (Sp1) (AID 2282961). The conditions noted are these: HepG2 Sp1 cis-reporter transcription, actives raise or lower the signal. A digest of the protocol:
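HepG2 cells transiently transfected with multiplexed cis-regulated reporter constructs, chemical exposure 24 h. Reporter mRNA quantified by RT-PCR with capillary electrophoresis; bidirectional fit relative to DMSO.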

Assay [7] is described as follows: ATG_SREBP_CIS: Attagene CIS-FACTORIAL HepG2 Assay for human Sterol Regulatory Element Binding (SREBP) (AID 2282962). As to conditions: HepG2 Attagene cis-factorial SREBP reporter, mRNA; actives raise or lower the signal. In short, it runs like this: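 mRNA induction of transfected cis-promoter reporters in HepG2 cells, 24 h post-dose. Detection: RT-PCR with 6-FAM-labelled products, HpaI digest, capillary electrophoresis. DMSO served as negative control and baseline.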

Assay [8] has as its target Signal transducer and activator of transcription 3 (Homo sapiens) (UniProt P40763). Kind of assay: ATG_STAT3_CIS: Attagene CIS-FACTORIAL HepG2 Assay for human Signal Transducer and Activator of Transcription 3 (STAT3) (AID 2282963). As to conditions: HepG2, Attagene cis-factorial STAT3 reporter transcription; actives raise or lower the signal. In short, it runs like this: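 HepG2 cells transiently transfected with multiple cis-element-driven reporter units report endogenous transcription factor activity. After 24 h compound exposure, reporter mRNA is measured by RT-PCR, 6-FAM labelling, HpaI digestion and capillary electrophoresis. Fitted bidirectionally versus DMSO.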

Assay [9] can be described thus: ATG_TA_CIS: Attagene CIS-FACTORIAL HepG2 Assay for human TA Basal Promoter (AID 2282964). As to conditions: HepG2 Attagene CIS-factorial TA basal promoter reporter; actives raise or lower the signal. In short, it runs like this:
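Fluorescence from labelled RT-PCR reporter fragments, separated by capillary electrophoresis, gives the signal. Cells: HepG2 transiently carrying multiple reporter units, 24 h chemical dosing. Gain or loss relative to DMSO.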

Assay [10] can be described thus: ATG_TCF_b_cat_CIS: Attagene CIS-FACTORIAL HepG2 Assay for human T-Cell-Factor with beta-catenin (TCF/b-cat) (AID 2282965). The conditions noted are these: HepG2 TCF/beta-catenin cis-reporter transcription, actives raise or lower the signal. In short, it runs like this: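 HepG2, transient MRTU transfection, cis-element-driven reporters (endogenous TFs). 24 h compound exposure. Readout: reporter mRNA by RT-PCR + 6-FAM primer extension, HpaI digest, capillary electrophoresis. Gain/loss fit vs DMSO baseline.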

A short description of assay [11]: ATG_TAL_CIS: Attagene CIS-FACTORIAL HepG2 Assay for human TAL Basal Promoter (AID 2282966).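 Also: background control endpoint measuring basal TAL promoter reporter mRNA not a specific factor.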 As to conditions: HepG2 Attagene cis-factorial TAL promoter reporter; actives raise or lower the signal. In short, it runs like this:
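HepG2 cells transiently transfected with multiplexed cis-promoter reporter units, dosed 24 h. Reporter mRNA quantified by RT-PCR, 6-FAM labelling, HpaI digestion and capillary electrophoresis; TAL basal promoter serves as background control, fitted bidirectionally versus DMSO.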

Assay [12] can be described thus: ATG_TGFb_CIS: Attagene CIS-FACTORIAL HepG2 Assay for human Transforming Growth Factor (TGF) (AID 2282967). As to conditions: HepG2 Attagene CIS TGFb reporter, mRNA transcription; actives raise or lower the signal. In short, it runs like this: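 Bidirectional fitting relative to DMSO gave the endpoint. Underlying data: reporter mRNA from HepG2 cells carrying transiently transfected cis-regulated reporter constructs, harvested 24 h after dosing and analyzed by RT-PCR and capillary electrophoresis.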

Assay [13] concerns the target Estrogen receptor (Homo sapiens) (UniProt P03372). Kind of assay: ATG_ERa_TRANS: Attagene TRANS-FACTORIAL HepG2 Assay for human Estrogen Receptor alpha (ERa) (AID 2282970; active = hit-call score of the fitted dose curve at least 0.9, where 1 is the maximum). As to conditions: HepG2 Attagene TRANS ERa GAL4 reporter, mRNA. A digest of the protocol:
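HepG2 cells transiently transfected with multiplexed GAL4-UAS reporter units read out chimeric NR-Gal4 activity. After 24 h compound exposure, reporter mRNA was quantified by RT-PCR, 6-FAM labeling, HpaI digestion and capillary electrophoresis, relative to DMSO.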

In assay [14] the target is Steroid hormone receptor ERR1 (Homo sapiens) (UniProt P11474). Nature of the assay: ATG_ERRa_TRANS: Attagene TRANS-FACTORIAL HepG2 Assay for human Estrogen-Related Receptor alpha (ERRa) (AID 2282971; active = hit-call score of the fitted dose curve at least 0.9, where 1 is the maximum). The conditions noted are these: HepG2 Attagene TRANS reporter, ERRa transactivation. In short, it runs like this: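 HepG2 cells transiently transfected with GAL4-UAS reporter units and chimeric NR-Gal4 constructs; after 24 hour compound incubation, reporter mRNA quantified by RT-PCR, fluorescent labelling and capillary electrophoresis, gain of signal versus DMSO.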

The target in assay [15] is X-box-binding protein 1 (Homo sapiens) (UniProt P17861). Kind of assay: ATG_Xbp1_CIS: Attagene CIS-FACTORIAL HepG2 Assay for human X-box Binding Protein 1 (XBP1) (AID 2282972). The conditions noted are these: HepG2 XBP1 cis-element reporter, Attagene multiplex; actives raise or lower the signal. A digest of the protocol: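 Fluorescence-labelled cDNA fragments from reporter transcripts, separated by capillary electrophoresis, give the signal. Source: HepG2 cells transfected with promoter-driven reporter units, harvested 24 h post-dose. DMSO served as reference for bidirectional curve fitting.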

A short description of assay [16]: ATG_RORE_CIS: Attagene CIS-FACTORIAL HepG2 Assay for human RAR-related Orphan Receptor Element (RORE) (AID 2282959). The conditions noted are these: HepG2 Attagene cis-factorial RORE reporter, mRNA; actives raise or lower the signal. In short, it runs like this: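 HepG2 cells carrying transiently transfected cis-regulated reporter units; RORE-driven reporter mRNA quantified 24 h post-dosing by RT-PCR, 6-FAM primer extension, HpaI digestion and capillary electrophoresis. Bidirectional fit versus DMSO.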

Assay [17] concerns the target Androgen receptor (Homo sapiens) (UniProt P10275). Nature of the assay: ATG_AR_TRANS: Attagene TRANS-FACTORIAL HepG2 Assay for human Androgen Receptor (AR) (AID 2282973; active = hit-call score of the fitted dose curve at least 0.9, where 1 is the maximum). The conditions noted are these: HepG2 Attagene TRANS-FACTORIAL AR reporter transcription. A digest of the protocol: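 HepG2 cells transiently transfected with AR-Gal4 chimera and GAL4-UAS reporter units; chemical exposure 24 h. Reporter mRNA quantified by RT-PCR with fluorescent labelling and capillary electrophoresis; gain-of-signal fitted against DMSO.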

Paired box protein Pax-6 (Homo sapiens), sequence (P26367 whole entry, looked up): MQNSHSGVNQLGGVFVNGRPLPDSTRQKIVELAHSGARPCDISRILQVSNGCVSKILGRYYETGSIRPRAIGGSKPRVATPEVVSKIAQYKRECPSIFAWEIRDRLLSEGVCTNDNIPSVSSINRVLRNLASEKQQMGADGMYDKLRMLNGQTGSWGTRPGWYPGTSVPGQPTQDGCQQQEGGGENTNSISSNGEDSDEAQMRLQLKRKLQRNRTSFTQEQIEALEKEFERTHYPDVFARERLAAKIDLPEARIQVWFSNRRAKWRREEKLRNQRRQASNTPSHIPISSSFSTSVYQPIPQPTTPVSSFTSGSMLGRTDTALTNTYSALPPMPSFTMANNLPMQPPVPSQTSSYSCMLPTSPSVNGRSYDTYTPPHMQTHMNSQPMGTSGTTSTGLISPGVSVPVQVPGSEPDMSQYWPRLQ
Estrogen receptor (Homo sapiens), sequence (P03372 whole entry, looked up, the tested form may be a part): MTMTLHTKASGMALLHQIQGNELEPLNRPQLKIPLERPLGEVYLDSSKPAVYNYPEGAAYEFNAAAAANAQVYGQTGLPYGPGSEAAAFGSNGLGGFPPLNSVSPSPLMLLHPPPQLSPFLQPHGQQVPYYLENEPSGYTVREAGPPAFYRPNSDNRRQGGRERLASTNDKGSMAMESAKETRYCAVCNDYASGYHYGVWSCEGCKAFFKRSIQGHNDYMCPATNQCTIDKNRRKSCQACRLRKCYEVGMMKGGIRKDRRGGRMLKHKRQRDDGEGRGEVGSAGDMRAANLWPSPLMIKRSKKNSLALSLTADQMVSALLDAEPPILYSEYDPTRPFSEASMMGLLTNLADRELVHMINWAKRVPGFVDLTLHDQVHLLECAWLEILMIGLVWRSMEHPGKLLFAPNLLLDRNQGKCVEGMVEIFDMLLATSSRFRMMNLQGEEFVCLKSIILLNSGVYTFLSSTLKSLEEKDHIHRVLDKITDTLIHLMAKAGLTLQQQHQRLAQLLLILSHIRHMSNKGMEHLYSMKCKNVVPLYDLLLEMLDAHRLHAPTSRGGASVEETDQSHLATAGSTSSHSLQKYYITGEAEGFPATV
Transcription factor Sp1 (Homo sapiens), sequence (P08047 whole entry, looked up): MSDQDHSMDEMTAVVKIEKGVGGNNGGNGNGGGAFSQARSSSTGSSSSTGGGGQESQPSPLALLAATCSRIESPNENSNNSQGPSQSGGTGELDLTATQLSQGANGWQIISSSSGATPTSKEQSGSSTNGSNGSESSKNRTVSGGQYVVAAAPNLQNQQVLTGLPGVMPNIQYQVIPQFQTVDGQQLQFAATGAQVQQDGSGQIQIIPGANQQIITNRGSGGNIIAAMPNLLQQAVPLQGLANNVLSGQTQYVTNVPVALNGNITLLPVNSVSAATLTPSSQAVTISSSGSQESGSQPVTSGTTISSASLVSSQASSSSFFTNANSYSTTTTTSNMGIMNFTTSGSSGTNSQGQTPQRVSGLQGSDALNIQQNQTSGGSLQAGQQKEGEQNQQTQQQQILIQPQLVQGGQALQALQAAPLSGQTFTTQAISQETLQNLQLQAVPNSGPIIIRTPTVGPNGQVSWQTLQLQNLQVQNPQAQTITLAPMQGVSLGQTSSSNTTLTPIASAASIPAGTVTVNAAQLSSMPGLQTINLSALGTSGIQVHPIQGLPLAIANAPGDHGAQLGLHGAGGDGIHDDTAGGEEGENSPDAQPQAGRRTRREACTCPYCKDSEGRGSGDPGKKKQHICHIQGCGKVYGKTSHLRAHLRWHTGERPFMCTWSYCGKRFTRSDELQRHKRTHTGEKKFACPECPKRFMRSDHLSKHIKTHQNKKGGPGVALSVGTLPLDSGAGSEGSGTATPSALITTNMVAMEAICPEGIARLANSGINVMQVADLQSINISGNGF
X-box-binding protein 1 (Homo sapiens), sequence (P17861 whole entry, looked up, the tested form may be a part): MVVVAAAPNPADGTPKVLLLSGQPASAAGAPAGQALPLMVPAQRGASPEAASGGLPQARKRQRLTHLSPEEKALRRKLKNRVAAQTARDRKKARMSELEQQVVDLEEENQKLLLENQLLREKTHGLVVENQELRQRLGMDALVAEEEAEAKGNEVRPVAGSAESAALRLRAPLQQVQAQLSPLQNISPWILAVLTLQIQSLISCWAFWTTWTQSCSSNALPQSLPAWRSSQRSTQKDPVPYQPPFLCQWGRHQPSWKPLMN
Signal transducer and activator of transcription 3 (Homo sapiens), sequence (P40763 whole entry, looked up): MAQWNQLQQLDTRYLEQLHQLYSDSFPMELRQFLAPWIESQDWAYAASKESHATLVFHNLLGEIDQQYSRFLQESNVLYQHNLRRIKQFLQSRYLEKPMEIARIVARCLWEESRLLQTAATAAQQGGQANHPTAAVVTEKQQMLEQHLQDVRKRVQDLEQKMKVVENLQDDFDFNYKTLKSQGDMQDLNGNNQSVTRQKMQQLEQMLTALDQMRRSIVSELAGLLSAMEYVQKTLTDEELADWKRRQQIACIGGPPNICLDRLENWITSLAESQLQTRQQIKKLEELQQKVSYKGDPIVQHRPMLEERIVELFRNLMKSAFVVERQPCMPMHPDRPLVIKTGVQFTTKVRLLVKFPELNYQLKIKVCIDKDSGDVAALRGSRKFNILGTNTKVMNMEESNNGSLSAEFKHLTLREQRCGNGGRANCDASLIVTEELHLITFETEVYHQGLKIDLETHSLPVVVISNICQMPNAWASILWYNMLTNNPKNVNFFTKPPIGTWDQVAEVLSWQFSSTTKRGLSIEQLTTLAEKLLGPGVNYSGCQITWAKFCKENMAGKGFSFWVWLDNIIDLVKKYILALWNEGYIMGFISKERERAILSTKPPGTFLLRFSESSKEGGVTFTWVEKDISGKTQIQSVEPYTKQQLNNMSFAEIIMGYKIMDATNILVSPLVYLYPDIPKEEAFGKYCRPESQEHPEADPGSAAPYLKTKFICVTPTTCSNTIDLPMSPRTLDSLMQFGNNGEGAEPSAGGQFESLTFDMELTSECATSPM
Steroid hormone receptor ERR1 (Homo sapiens), sequence (P11474 whole entry, looked up, the tested form may be a part): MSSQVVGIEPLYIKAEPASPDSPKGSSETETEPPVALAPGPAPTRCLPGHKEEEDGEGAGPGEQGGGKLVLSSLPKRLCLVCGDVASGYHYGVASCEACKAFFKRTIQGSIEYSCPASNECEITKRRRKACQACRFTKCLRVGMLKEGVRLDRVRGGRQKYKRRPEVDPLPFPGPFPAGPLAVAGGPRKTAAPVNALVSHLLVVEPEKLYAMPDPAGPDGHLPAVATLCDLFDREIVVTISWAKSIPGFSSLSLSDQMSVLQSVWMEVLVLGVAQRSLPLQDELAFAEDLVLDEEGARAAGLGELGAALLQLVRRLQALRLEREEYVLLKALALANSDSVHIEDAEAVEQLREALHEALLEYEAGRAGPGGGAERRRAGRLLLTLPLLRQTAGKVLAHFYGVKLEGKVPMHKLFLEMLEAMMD
Androgen receptor (Homo sapiens), sequence (P10275 whole entry, looked up, the tested form may be a part): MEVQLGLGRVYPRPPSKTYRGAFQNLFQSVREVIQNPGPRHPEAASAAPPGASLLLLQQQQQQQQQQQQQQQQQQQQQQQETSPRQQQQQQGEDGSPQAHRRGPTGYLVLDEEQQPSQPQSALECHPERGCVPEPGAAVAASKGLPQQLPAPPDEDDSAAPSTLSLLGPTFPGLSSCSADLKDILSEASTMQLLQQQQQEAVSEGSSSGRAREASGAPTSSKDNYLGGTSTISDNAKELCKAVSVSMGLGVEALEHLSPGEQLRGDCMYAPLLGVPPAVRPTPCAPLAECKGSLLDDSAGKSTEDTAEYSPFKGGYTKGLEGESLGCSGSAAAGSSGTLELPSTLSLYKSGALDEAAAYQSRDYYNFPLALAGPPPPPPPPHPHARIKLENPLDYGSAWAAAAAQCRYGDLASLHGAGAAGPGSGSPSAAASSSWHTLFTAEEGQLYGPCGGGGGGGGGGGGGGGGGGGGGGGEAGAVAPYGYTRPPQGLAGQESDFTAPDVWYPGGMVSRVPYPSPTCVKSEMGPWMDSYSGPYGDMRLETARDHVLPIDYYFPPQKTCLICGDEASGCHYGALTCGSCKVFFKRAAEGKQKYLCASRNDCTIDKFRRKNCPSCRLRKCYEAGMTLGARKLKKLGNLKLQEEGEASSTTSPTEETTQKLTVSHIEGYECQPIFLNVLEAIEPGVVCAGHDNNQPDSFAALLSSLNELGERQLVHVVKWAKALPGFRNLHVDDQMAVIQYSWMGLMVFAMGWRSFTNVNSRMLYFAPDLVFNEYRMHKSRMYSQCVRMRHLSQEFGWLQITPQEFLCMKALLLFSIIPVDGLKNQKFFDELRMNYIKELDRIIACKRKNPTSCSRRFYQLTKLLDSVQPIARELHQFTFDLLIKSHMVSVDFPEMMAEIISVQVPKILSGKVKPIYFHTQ

On to `OC(c1ccc(Cl)cc1)(c1ccc(Cl)cc1)C(Cl)(Cl)Cl`, for which the outcome in assay [1], in assay [2], in assay [4], in assay [5], in assay [6] and in assay [7] was inactive. Moreover, the call in assay [8], in assay [9], in assay [10], in assay [11], in [12] and in assay [13] was inactive. Besides, the compound was classed as inactive in assay [14] and in [15]. The half-maximal activity concentration (AC50) in assay [3] was 2.86 µM (active).
As to `COP(=O)(OC)O/C(C)=C/C(=O)N(C)C`, the call in assay [2], in [4], in assay [16], in [5], in assay [6] and in [7] was inactive. Further, the call in assay [8], in assay [9], in assay [10], in assay [11], in assay [12] and in assay [13] was inactive. The outcome in [15] was inactive. In assay [3], the AC50 is 68.5 µM (active).
On to `CC(C)Nc1nc(Cl)nc(NC(C)C)n1`, for which the outcome in [1], in assay [2], in [4], in assay [5], in [6] and in assay [7] was inactive. The compound was called inactive in assay [8], in assay [9], in [10], in [11], in [12] and in assay [13]. Besides, the compound was called inactive in assay [14] and in assay [15]. Further, the AC50 in assay [3] is 15.3 µM (active).
Take `COc1ccc(-c2ccccc2)cc1NNC(=O)OC(C)C`: the AC50 is 15.9 µM (active) in [1], 3.69 µM (active) in assay [3], 15.2 µM (active) in assay [7] and 50 µM (active) in assay [15]. Further, the result in [2], in assay [16], in assay [5], in assay [6], in [8] and in [9] was inactive. Moreover, the compound was called inactive in assay [10], in assay [11], in assay [12], in [13] and in assay [17].
